This note sets out measurements from the antibiotic and cytotoxicity screens of Wong et al. (2023).

The campaign covered roughly 39,000 compounds. About 1,500 (3.8%) were called active. This excerpt belongs to a sample that is enriched for actives.

This assay concerns HSkMC (human skeletal muscle cells). The assay is described as follows: cytotoxicity call (relative viability < 0.9). To be noted: 10 µM.
With `COc1ccc(S(=O)(=O)Nc2ccc3c(c2)C(=O)N([C@@H](C)CO)C[C@@H](C)[C@H](CN(C)C(=O)Nc2cccc4ccccc24)OCCCC[C@@H](C)O3)cc1`, the cytotoxicity call is “inactive”. The same measure for `C[C@@H]1CCCCO[C@@H](CN(C)Cc2ccc(C(F)(F)F)cc2)[C@H](C)CN([C@@H](C)CO)C(=O)c2cc(N(C)C)ccc2O1`: “inactive”; for `C[C@@H]1CN([C@H](C)CO)C(=O)c2cc(NC(=O)Nc3ccc(C(F)(F)F)cc3)ccc2O[C@H]1CN(C)C(=O)Nc1cccc2ccccc12`: “inactive”; for `C[C@@H]1CN([C@@H](C)CO)C(=O)c2cccc(NC(=O)Nc3ccccc3)c2O[C@@H]1CN(C)Cc1ccc(Oc2ccccc2)cc1`: “inactive”. To `CC(CCC(=O)NCC(=O)O)C1CCC2C3C(O)CC4CC(O)CCC4(C)C3CC(O)C12C` (stereo unspecified) belongs “inactive”; to `CC1(C(=O)O)CCC2(C)CCC3(C)C(=CC(=O)C4C5(C)CCC(O)C(C)(C)C5CCC43C)C2C1` (stereo unspecified), “inactive”. In the case of `C[C@H]1CN([C@@H](C)CO)C(=O)c2cccc(NC(=O)Nc3ccc(C(F)(F)F)cc3)c2O[C@@H]1CN(C)C(=O)NC1CCCCC1`, the cytotoxicity call was “active”. The same measure for `C[C@@H]1CCCCO[C@@H](CN(C)C(=O)Nc2ccc3c(c2)OCO3)[C@H](C)CN([C@H](C)CO)C(=O)c2cc(NC(=O)NC3CCCCC3)ccc2O1`: “inactive”; for `C[C@@H]1CCCCO[C@@H](CN(C)C(=O)Nc2ccc(C(F)(F)F)cc2)[C@@H](C)CN([C@H](C)CO)C(=O)c2cc(NC(=O)CCCCCC(=O)Nc3ccccc3N)ccc2O1`: “inactive”; for `COC(=O)c1c2oc(c1C(=O)OC)C(=O)N[C@H](Cc1ccccc1)Cn1cc(nn1)[C@@H](Cc1ccccc1)NC(=O)N[C@H](COC(=O)NCCCCCC(=O)NO)CC2`: “inactive”. To `C[C@@H]1CN([C@H](C)CO)C(=O)Cc2cc(NS(=O)(=O)c3cn(C)cn3)ccc2O[C@H]1CN(C)CC1CC1` belongs “inactive”; to `C[C@H]1CC=CC[C@@H](c2ccc3c(c2)OCO3)NC(=O)[C@H](Cc2ccccc2)N(C)C(=O)c2ccccc2O1`, “inactive”. As to `C[C@H]1CN([C@@H](C)CO)C(=O)c2cc(NS(=O)(=O)c3cn(C)cn3)ccc2O[C@H]1CN(C)C(=O)Nc1ccccc1`, the cytotoxicity call was “inactive”. The same measure for `C[C@@H]1CCCCO[C@H](CN(C)Cc2ccc(C(F)(F)F)cc2)[C@@H](C)CN([C@H](C)CO)C(=O)c2cc(NC(=O)Nc3ccc(C(F)(F)F)cc3)ccc2O1`: “inactive”. Consider `CO[C@H]1CN(C)C(=O)c2cc(NS(C)(=O)=O)ccc2OC[C@@H](C)N(C(=O)c2ccc3c(c2)OCO3)C[C@@H]1C`, for which the cytotoxicity call was “inactive”. For `C[C@@H]1CN([C@H](C)CO)C(=O)c2cc(NC(=O)Nc3ccc(F)cc3)ccc2O[C@@H](C)CCCCO[C@@H]1CN(C)Cc1ccccc1`, the cytotoxicity call is “inactive”. To `COc1ccc(S(=O)(=O)N(C)C[C@H]2OCCCC[C@@H](C)Oc3ccc(NC(=O)CCC(F)(F)F)cc3C(=O)N([C@@H](C)CO)C[C@@H]2C)cc1` belongs “inactive”; to `C[C@H](CO)N1C[C@H](C)[C@@H](CN(C)C(=O)Nc2ccc(F)cc2)Oc2ccc(NC(=O)Nc3cccc4ccccc34)cc2CC1=O`, “inactive”; to `C[C@H](CO)N1C[C@H](C)[C@H](CN(C)Cc2ccc(-c3ccccc3)cc2)Oc2c(NC(=O)Nc3ccccc3)cccc2C1=O`, “inactive”.

With `COc1cc(-c2cc(=O)c3c(s2)N(Cc2ccco2)[C@@H](c2ccc(O)c(OC)c2)CC3=O)ccc1O`, the cytotoxicity call was “inactive”. On to `C[C@H]1CN([C@@H](C)CO)C(=O)c2cc(NS(=O)(=O)c3ccc(Cl)cc3)ccc2O[C@H]1CN(C)Cc1ccc(C(F)(F)F)cc1`, for which the cytotoxicity call is “inactive”. To `C[C@@H]1CN([C@H](C)CO)C(=O)c2cc(NC(=O)Cn3cnnn3)ccc2O[C@@H]1CN(C)C(=O)Nc1ccc(C(F)(F)F)cc1` belongs “inactive”; to `CNC(=O)CN1CCOC[C@]2(CCCN(C(C)=O)C2)C1`, “inactive”; to `COc1cc(Nc2ncc(F)c(Nc3ccc4c(n3)N(COP(=O)(O)O)C(=O)C(C)(C)O4)n2)cc(OC)c1OC`, “active”. For the compound `CCN1C(=O)[C@H]2[C@H](O)CS[C@H]2C1=O`, the cytotoxicity call is “inactive”. The same measure for `C[C@@H]1CCCCO[C@H](CN(C)Cc2ccccc2)[C@H](C)CN([C@H](C)CO)C(=O)c2cc(NC(=O)Nc3ccc(F)cc3)ccc2O1`: “inactive”; for `O=C(C1=C[C@H](c2ccsc2)C[C@H](OCCCCO)O1)N1CCN(Cc2ccc3c(c2)OCO3)CC1`: “inactive”. The same measure for `COc1cc2c(cc1OC)CN(C(=O)[C@H]1[C@@H]3C(=O)O[C@@H](c4ccccc4)[C@@H](c4ccccc4)N3[C@@H](c3ccc(O)cc3)[C@]13C(=O)Nc1ccccc13)CC2`: “inactive”; for `C[C@@H]1CN([C@@H](C)CO)C(=O)Cc2cc(NC(=O)CCN3CCOCC3)ccc2O[C@H]1CN(C)S(=O)(=O)c1cccs1`: “inactive”; for `CCOC(=O)[C@@](C)(N)Cc1ccc(O)c(O)c1`: “active”. As to `Cc1c(CN2CCC(Nc3ncnc4sc(CC(F)(F)F)cc34)CC2)ccc2c1cc(C#N)n2Cc1cn[nH]c1`, the cytotoxicity call is “active”. The same measure for `C[C@H]1CN([C@@H](C)CO)C(=O)c2cc(NC(=O)Nc3ccc(C(F)(F)F)cc3)ccc2O[C@H]1CN(C)Cc1ccc2c(c1)OCO2`: “inactive”; for `Cc1cc(C)c(-c2ccc(NC(=O)[C@H](Cc3ccc(C(=O)NCCS(=O)(=O)O)cc3)c3ccc(-c4ccc(C(C)(C)C)cc4)cc3)cc2)c(C)c1`: “active”; for `C[C@@H]1CCCCO[C@H](CN(C)Cc2ccncc2)[C@@H](C)CN([C@@H](C)CO)C(=O)c2cc(NC(=O)Nc3cccc4ccccc34)ccc2O1`: “inactive”. Turning to `C=CCOC(=O)[C@H]1[C@@H]2C(=O)O[C@@H](c3ccccc3)[C@@H](c3ccccc3)N2[C@@H](c2ccc(OCCOC(=O)[C@H]3C[C@H]4C(=O)N[C@@H](Cc5ccccc5)C(=O)N4[C@H]3c3cccc(OCCO)c3)cc2)[C@]12C(=O)Nc1ccccc12`, the cytotoxicity call was “inactive”.

Consider `Nc1ncnc2c1c(-c1ccc(Cl)cc1)nn2-c1cccc(-c2cnnn2Cc2cccc(-c3ccccc3)c2)c1`, for which the cytotoxicity call is “active”. On to `C[C@H](CO)N1C[C@H](C)[C@H](CN(C)Cc2ccc(Oc3ccccc3)cc2)Oc2ccc(NS(=O)(=O)c3ccc(Cl)cc3)cc2CC1=O`, for which the cytotoxicity call is “active”. With `[N-]=[N+]=NCCOCCNC(=O)CCCOc1ccc(CS(=O)c2nnc(-c3ccc(F)cc3)o2)nc1` (stereo unspecified), the cytotoxicity call is “active”. To `CC(=O)N1C[C@@H](NC(=O)c2nccn2C)[C@@H]2OCCC[C@@H]21` belongs “inactive”; to `CC1(C)C(=O)C=CC2(C)C1C=CC1(C)C2CCC2(C)C(c3ccoc3)OC(=O)C3OC312` (stereo unspecified), “active”; to `C[C@@H]1CN([C@H](C)CO)C(=O)c2cccc(NS(=O)(=O)c3ccc(Cl)cc3)c2O[C@H]1CN(C)Cc1ccc(-c2ccccc2)cc1`, “inactive”. The same measure for `C[C@@H]1CN([C@@H](C)CO)C(=O)Cc2cc(NS(=O)(=O)c3ccc(F)cc3)ccc2O[C@H]1CN(C)Cc1ccc(-c2ccccc2)cc1`: “inactive”. To `CCS(=O)(=O)Nc1ccc2c(c1)C(=O)N(C)[C@H]1CC[C@@H](CC(=O)N[C@H]3CCN(Cc4ccccc4)C3)O[C@@H]1CO2` belongs “inactive”. For the compound `Cc1ccc(S(=O)(=O)Nc2ccc3c(c2)C(=O)N([C@H](C)CO)C[C@H](C)[C@H](CN(C)S(=O)(=O)c2ccccc2)O3)cc1`, the cytotoxicity call was “inactive”. To `C[C@H]1CN([C@@H](C)CO)C(=O)Cc2cc(NC(=O)C3CCCCC3)ccc2O[C@H]1CN(C)Cc1ccc(Oc2ccccc2)cc1` belongs “active”; to `C[C@H](CO)N1C[C@H](C)[C@@H](CN(C)Cc2ccc(Oc3ccccc3)cc2)Oc2ccc(NC(=O)Nc3cccc4ccccc34)cc2C1=O`, “inactive”.
